For 16 compounds, inhibition results are on record in PubChem BioAssay.

Molecules are shown by their SMILES. A number with no mark means an inactive call. Active and inactive are the calls of the source. Unless noted, no stated cut-off is given here; in the data, active means inhibition above about 33%; inactive means the rest.

In general, inhibition refers to the drop in the measured response relative to a control, in per cent.

Test [1] is described as follows: StAR promoter reporter inhibitors, counter-screen for LRH-1 inverse agonist project, cell-based, luminescence, high throughput (AID 651611; in the data active means inhibition above about 28%). Conditions: StAR promoter luciferase reporter counterscreen, at 3.6 µM, active compounds read high. For orientation: Counterscreens check selectivity or assay interference.
In test [2] the target is Nuclear receptor subfamily 5 group A member 2 (Homo sapiens) (UniProt O00482). Nature of the test: LRH-1 (NR5A2) inverse agonists, retest, confirmation, cell-based, luminescence (AID 651613; in the data active means inhibition above about 42%;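 further: HEK293T cells co-transfected with LRH-1 and StAR promoter luciferase reporter; 0% = vehicle wells and 100% = parental cells lacking receptor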). To be noted: cell-based LRH-1 luciferase reporter, inverse agonism; at 3.6 µM; active compounds read high. (A reporter such as luciferase makes a cellular process visible.)
Sequence of Nuclear receptor subfamily 5 group A member 2 (Homo sapiens) (O00482 whole entry, looked up): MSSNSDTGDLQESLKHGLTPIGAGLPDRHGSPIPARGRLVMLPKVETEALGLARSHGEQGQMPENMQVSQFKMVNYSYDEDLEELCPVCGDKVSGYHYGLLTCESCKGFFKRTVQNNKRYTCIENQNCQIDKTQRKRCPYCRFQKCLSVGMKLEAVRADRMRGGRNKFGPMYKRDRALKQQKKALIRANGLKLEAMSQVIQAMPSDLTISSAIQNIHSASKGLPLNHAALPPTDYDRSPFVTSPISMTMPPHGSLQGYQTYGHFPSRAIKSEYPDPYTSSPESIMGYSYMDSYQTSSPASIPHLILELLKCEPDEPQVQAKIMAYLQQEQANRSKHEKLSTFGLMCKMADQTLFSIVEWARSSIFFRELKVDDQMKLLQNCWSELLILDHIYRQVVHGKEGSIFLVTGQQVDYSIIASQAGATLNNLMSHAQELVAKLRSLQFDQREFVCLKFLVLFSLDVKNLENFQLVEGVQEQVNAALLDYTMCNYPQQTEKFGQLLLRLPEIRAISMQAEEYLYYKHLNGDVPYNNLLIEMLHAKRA
For test [3], the target named is Steroidogenic factor 1 (Homo sapiens) (UniProt Q13285). Nature of the test: SF1 (NR5A1) inverse agonists, counter-screen for LRH-1 inverse agonist project, cell-based, luminescence, high throughput (AID 651614; in the data active means inhibition above about 44%;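 further: cells cotransfected with StAR promoter reporter and SF1 expression vector; 0% = vehicle on cells with receptor and 100% = vehicle on cells lacking receptor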). Conditions: cell-based SF1 luciferase reporter, at 3.6 µM, active compounds read high.
Sequence of Steroidogenic factor 1 (Homo sapiens) (Q13285 whole entry, looked up, the tested form may be a part): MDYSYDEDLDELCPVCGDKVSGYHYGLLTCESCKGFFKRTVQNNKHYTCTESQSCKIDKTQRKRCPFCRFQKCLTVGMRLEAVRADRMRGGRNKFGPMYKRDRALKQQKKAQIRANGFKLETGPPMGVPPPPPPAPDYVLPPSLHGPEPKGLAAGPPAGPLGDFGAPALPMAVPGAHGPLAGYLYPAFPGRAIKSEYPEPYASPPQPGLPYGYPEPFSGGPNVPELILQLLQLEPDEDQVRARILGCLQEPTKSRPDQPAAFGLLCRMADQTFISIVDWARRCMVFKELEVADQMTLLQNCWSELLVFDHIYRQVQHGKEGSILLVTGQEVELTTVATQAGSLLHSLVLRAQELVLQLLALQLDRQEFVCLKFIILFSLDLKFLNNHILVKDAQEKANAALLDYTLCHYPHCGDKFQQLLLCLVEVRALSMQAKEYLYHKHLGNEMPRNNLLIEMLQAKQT
Test [4] can be described thus: VP16 transactivation reporter inhibitors, counter-screen for LRH-1 inverse agonist project, cell-based, luminescence, high throughput (AID 651615). Conditions: Gal4-VP16 luciferase reporter cells, at 3.6 µM, active compounds read high.
For test [5], the system named is transactivating tegument protein VP16 (Human herpesvirus 1). Nature of the test: VP16 transactivation reporter inhibitors, counter-screen for SRC2 inhibitor project, cell-based, luminescence, single concentration (AID 652007; in the data active means inhibition above about 36%). Conditions: cell-based VP16 transactivation luciferase reporter, at 8.9 µM, active compounds read high.
Test [6] has as its target Nuclear receptor coactivator 2 (Homo sapiens) (UniProt Q15596). Nature of the test: SRC2 coactivator transcriptional activity inhibitors, confirmation, cell-based, luminescence, HEK293, triplicate (AID 652008;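 active means mean inhibition above 46.5%, the solvent-only control mean plus 3 SD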;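 further: 0% = DMSO-treated cells and 100% = Gossypol at 36 µM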). To be noted: HEK293 GAL4-SRC2 luciferase reporter, at 8.9 µM, active compounds read high.

Sequence of Nuclear receptor coactivator 2 (Homo sapiens) (Q15596 whole entry, looked up, the tested form may be a part): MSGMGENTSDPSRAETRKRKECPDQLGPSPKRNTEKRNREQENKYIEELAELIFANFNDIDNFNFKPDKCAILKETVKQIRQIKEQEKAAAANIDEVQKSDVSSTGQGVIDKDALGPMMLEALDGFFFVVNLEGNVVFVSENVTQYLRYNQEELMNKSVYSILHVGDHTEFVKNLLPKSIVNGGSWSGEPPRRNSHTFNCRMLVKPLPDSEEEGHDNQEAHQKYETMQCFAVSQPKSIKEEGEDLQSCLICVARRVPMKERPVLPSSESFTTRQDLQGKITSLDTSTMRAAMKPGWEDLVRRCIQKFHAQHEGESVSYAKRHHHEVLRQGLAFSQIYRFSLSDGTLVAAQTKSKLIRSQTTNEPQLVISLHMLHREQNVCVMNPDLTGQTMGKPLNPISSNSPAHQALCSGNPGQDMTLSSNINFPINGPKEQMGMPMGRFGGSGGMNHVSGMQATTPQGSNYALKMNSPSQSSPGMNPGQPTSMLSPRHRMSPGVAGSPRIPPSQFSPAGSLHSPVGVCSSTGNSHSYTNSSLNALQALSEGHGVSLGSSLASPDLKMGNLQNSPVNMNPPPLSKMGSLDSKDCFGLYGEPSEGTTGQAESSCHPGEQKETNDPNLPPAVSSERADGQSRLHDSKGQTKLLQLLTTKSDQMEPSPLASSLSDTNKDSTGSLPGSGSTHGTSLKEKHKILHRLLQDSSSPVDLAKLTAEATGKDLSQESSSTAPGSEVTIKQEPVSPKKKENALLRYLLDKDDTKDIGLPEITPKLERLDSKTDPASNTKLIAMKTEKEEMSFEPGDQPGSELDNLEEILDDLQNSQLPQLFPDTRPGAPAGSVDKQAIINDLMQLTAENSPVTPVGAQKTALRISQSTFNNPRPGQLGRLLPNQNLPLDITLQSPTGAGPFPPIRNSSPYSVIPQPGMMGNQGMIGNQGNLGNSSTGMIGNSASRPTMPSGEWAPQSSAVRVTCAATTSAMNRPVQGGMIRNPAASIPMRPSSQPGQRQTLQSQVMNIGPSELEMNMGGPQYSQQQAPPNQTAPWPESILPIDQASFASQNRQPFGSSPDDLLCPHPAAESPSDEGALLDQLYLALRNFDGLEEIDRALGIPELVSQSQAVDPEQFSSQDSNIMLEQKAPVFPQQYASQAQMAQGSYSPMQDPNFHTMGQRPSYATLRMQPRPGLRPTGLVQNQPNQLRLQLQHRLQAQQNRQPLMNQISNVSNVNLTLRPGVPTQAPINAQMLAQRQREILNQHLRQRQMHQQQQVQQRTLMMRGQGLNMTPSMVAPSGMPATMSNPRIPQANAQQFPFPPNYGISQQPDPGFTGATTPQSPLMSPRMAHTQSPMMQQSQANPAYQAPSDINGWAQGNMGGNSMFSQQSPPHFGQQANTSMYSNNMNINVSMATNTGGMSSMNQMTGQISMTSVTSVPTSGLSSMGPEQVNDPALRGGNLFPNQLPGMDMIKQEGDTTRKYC

Take `COc1ccc(C(=O)Nc2ccc(S(=O)(=O)N3CCc4ccccc43)cc2)cc1`: the inhibition in test [1] is 29.2% (active); in test [2], 40.6%; in test [3] it was 44.5% (active); in test [4], 44.7% (active).
Taken in the same sequence, the figures for `CCOc1cc(S(=O)(=O)NCc2ccncc2)ccc1Cl` were 21.4%, 56.6% (active), 57.9% (active) and 55.6% (active).
In the same order, the values of `CCn1c2ccccc2c2cc(/C=N/n3cn[nH]c3=S)ccc21` are 4.27%, 28.1%, 34.3% and -3.24%.
`COc1ccc(C2=NS(=O)(=O)N(C)C(C(=O)N3CCc4ccccc4C3)=C2)cc1OC`: the inhibition in test [1] was 5.52%; in test [2], 43% (active); in test [3], 46.2% (active); in test [4], 24.2%.
Taken in the same sequence, the figures for `COc1ccc(CNC(=O)c2cccc3c(-c4cnn(C)c4)coc23)cc1OC` were 12.8%, 46.2% (active), 46% (active) and 36.4% (active).
In the same order, the values of `CS(=O)(=O)N1CCN(c2ccc(NC(=O)CSc3nnc(-c4ccco4)o3)cc2)CC1` are 4.74%, 54% (active), 54.1% (active) and -2.76%.
For the compound `Cc1cc2oc(=O)cc(C)c2cc1NC(=O)CCl`, the inhibition was 32.9% (active) in test [1], 58.9% (active) in test [2], 57.7% (active) in test [3] and -57.1% in test [4].
In the same order, the values of `Cc1cc(C)nc(NC(=O)c2ccc([N+](=O)[O-])o2)n1` are 17.2%, 61.6% (active), 53.4% (active) and -11.8%.
In the same order, the values of `Cc1nc2ccccc2n1/N=C/c1ccc([N+](=O)[O-])o1` are 16.3%, 70.9% (active), 68.1% (active) and 15%.
As to `COc1ccc(Nc2nc(Nc3ccc(OC)cc3)nc(SC3=NCCS3)n2)cc1`, the inhibition in test [1] was 19.6%; in test [2] it was 53.3% (active); in test [3], 53.4% (active); in test [4], 4.27%.
Taken in the same sequence, the figures for `O=C(CSc1nc2[nH]ncc2c(=O)n1-c1ccccc1)c1ccc2c(c1)OCCO2` were 0.39%, 38.2%, 32.6% and -16.1%.
In the same order, the values of `C[C@@H]1CN([C@@H](C)CO)S(=O)(=O)c2ccc(-c3ccc(C#N)cc3)cc2O[C@@H]1CN(C)Cc1ccccn1` are 24.5%, 51.8% (active), 48% (active) and -14.3%.
`CC1CCCN(c2cc(N(C)CCO)c([N+](=O)[O-])c3nonc23)C1` (stereo not drawn): the inhibition in test [1] was 14.3%; in test [2] it was 56.2% (active); in test [3], 43.2% (active); in test [4] it was 14.8%.
Take `Cc1cc(C)c(C#N)c(Sc2nc(C)c([N+](=O)[O-])c(C)c2C#N)n1`: the inhibition in test [1] is 3.51%; in test [2], 10.9%; in test [3] it was 9.59%; in test [4], 20.6%; in test [5], 12.9%; in test [6], 25.4%.
With `Cc1cc(C)nc(SCC(=O)Nc2ccc(N3CCOCC3)c(Cl)c2)n1`, the inhibition in test [1] is -5.17%; in test [2], 67.5% (active); in test [3], 59.8% (active); in test [4] it was 35.7% (active).
In the case of `CCOc1ccc(-c2cc(CCCC(=O)Nc3cccc(OC)c3)no2)cc1`, the inhibition in test [1] was 40.6% (active); in test [2] it was 40.9%; in test [3], 48.5% (active); in test [4], 6.33%; in test [5] it was 36.8% (active); in test [6], 58.9% (active).
